Test results from PubChem BioAssay AID449762 (Southern Research Specialized Biocontainment Screening …, 2010).
Among all 330,000 compounds or so, about 1,900 (0.58%) were called active. Roughly 4% stayed inconclusive and do not appear here. No stated cut-off is given here; in the data, inconclusive means inhibition above about 70% without an active follow-up result; inactive means below that. Not all results are given here. Entries with a potency or affinity are not part of this list.

Assay: M. tuberculosis growth inhibition, HTS (AID 449762);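 further: bacterial growth assessed after seven days of incubation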
Conditions: M. tuberculosis H37Rv growth inhibition, 7H9 media; at 25 µM; active compounds read high

SMILES	inhibition
Cc1cc(OCC(=O)NCCCN2CCOCC2)c2c(C)cc(=O)oc2c1	3.65% (inactive)
O=C(Cc1c(Cl)cccc1Cl)N1CCN(Cc2ccccc2)CC1	7.3% (inactive)
C/C(=N\NC(=O)c1ccc(Cn2cc(Br)cn2)o1)c1cccc(NC(=O)C(C)(C)C)c1	-8.27% (inactive)
COc1cccc(CN(C)CC(=O)Nc2ccccc2C(=O)Nc2ccccc2)c1OC	-3.55% (inactive)
CN(CC(=O)Nc1ccc(F)cc1)C(=O)COC(=O)c1cc(S(=O)(=O)N(C)C)ccc1N1CCCC1	0.17% (inactive)
Cc1cc(C)c2cc(C(=O)Nc3ccc4c(c3)OCO4)[nH]c2c1	-1.94% (inactive)
CCc1ccc2[nH]c(C(=O)Nc3ccc(C)c(F)c3)cc2c1	6.38% (inactive)
Cc1cccc(NC(=O)C2CCN(S(=O)(=O)c3c(C)noc3C)CC2)c1	8.96% (inactive)
c1cc[n+](CCC[n+]2ccccc2)cc1	1.9% (inactive)
c1cc[n+](CCCC[n+]2ccccc2)cc1	-7% (inactive)
O=C(Nc1ccc(F)cc1)c1cnc(-c2ccccc2)nc1-c1ccccc1	-11.2% (inactive)
CCCOc1ccc2[nH]c(C(=O)N/N=C/c3cc(OC)c(OC)c(OC)c3)cc2c1	4.27% (inactive)
CCOc1ccc(CCNC(=O)Cc2ccc(NC3=NC4CS(=O)(=O)CC4S3)cc2)cc1 (stereo unspecified)	-10.9% (inactive)
COCCn1c(=NC(=O)CSC(C)=O)sc2cc(OC)ccc21	-1.47% (inactive)
CS(=O)(=O)c1ccc(C(=O)NC(Cc2ccccc2)c2ccccc2)cc1 (stereo unspecified)	-2.61% (inactive)
CS(=O)(=O)c1ccc(C(=O)NCc2ccccc2F)cc1	-1.2% (inactive)
Cn1cc(C(=O)N2CCCCC2)c2ccccc21	5.24% (inactive)
CCCCC[C@@H]1C=C(C(=O)O)[C@H](c2cccc(C)c2)N1S(=O)(=O)c1ccc(C)cc1	9.09% (inactive)
S=C(NCCNC(=S)Nc1ccccc1)Nc1ccccc1	-0.85% (inactive)
COc1ccc(C(CNc2nc(-c3cccnc3)nc3ccccc23)N(C)C)cc1 (stereo unspecified)	-3.31% (inactive)
COC(=O)C1=C(C)N(C)C(=S)NC1c1c(OC)ccc2ccccc12 (stereo unspecified)	8.17% (inactive)
O=C1NCN(c2ccccc2)C12CCNCC2	-2.9% (inactive)
O=C1NCN(c2ccccc2)C12CCN(c1nnnn1-c1ccccc1)CC2	-2.38% (inactive)

SMILES	inhibition
COc1ccc(S(=O)(=O)N(C)CC(=O)NC2CCCC2)cc1OC	-0.73% (inactive)
CC(=O)Nc1cccc(NC(=O)C2C3C=CC(C3)C2C(=O)O)c1 (stereo unspecified)	1.17% (inactive)
Cc1ccc(-c2ccccc2NC(=O)C2C3C=CC(C3)C2C(=O)O)o1 (stereo unspecified)	3.02% (inactive)
CCCCOc1ccc(C(=O)N2CCN(c3ccc(N4CCOCC4)nn3)CC2)cc1	37.3% (inactive)
CNC1=C([N+](=O)[O-])CC([N+](=O)[O-])=C(N2CCNCC2)N1C	1.39% (inactive)
Cc1nn(Cc2ccccc2)c(Cl)c1C(=O)OCC(=O)NC(=O)NC12CC3CC(CC(C3)C1)C2	3.45% (inactive)
CC1CCc2nc3ccccc3c(C(=O)OCC(=O)NC3CCS(=O)(=O)C3)c2C1 (stereo unspecified)	9.92% (inactive)
Cc1c2ccccc2nc2ccccc12	21.6% (inactive)
CCOC(=O)c1cc(-c2ccc(N3CCOCC3)cc2)nn1-c1ccccc1C(=O)O	-2.68% (inactive)
CCOC(=O)c1cc(-c2ccc(N3CCOCC3)cc2)nn1-c1ccc(F)cc1F	30.5% (inactive)
COc1ccccc1N1CCN(c2nnc(-c3ccc(F)cc3)c3ccccc23)CC1	-0.63% (inactive)
COc1cc(C(=O)N/C(=C\c2cn(S(=O)(=O)N(C)C)c3ccccc23)C(=O)N2CCCC2)cc(OC)c1OC	7.41% (inactive)
COc1cc(/C=N/n2cc(-c3ccccc3)[nH]c2=S)cc(OC)c1O	-4.41% (inactive)
Cc1ccc(-n2cnc3scc(-c4cccs4)c3c2=O)cc1	9.75% (inactive)
O=c1cc(/C=C/c2ccccc2)oc2c1ccc1ccccc12	-0.73% (inactive)
O=c1cc(-c2ccccc2)oc2ccccc12	-7.12% (inactive)
CN1CCCN(C(=O)c2cc(-c3ccc(Cl)c(Cl)c3Cl)nc3ccccc23)CC1	5.52% (inactive)
CCOCCCNC(=O)C(NC(=O)Cc1cccs1)c1ccc(OC)cc1 (stereo unspecified)	3.59% (inactive)
CCOC(=O)c1sc(C)c2c(=O)n(CCc3ccccc3)nnc12	-10.6% (inactive)
CCOC(=O)c1sc(C)c2c(=O)n(CC)nnc12	-7.87% (inactive)
COC(=O)C1=C(C)N(CCCC(=O)O)C(=O)NC1c1ccc(Br)cc1 (stereo unspecified)	2.77% (inactive)
COCCn1cc(C(=S)N2CCCCC2)c2ccccc21	5.15% (inactive)
CCOc1ccc(NS(=O)(=O)c2ccc(C(=O)NCCN3CCOCC3)cc2)cc1	-3.65% (inactive)

SMILES	inhibition
CCNC(=S)N/N=C/c1ccc(-c2ccccc2)o1	-5.23% (inactive)
NC(=S)N/N=C/c1ccc(-c2cc(Cl)cc(Cl)c2)o1	-4.69% (inactive)
CC(=O)N1CCN(C(=O)C(Cc2ccccc2)NC(=O)c2ccccc2)CC1 (stereo unspecified)	-1.96% (inactive)
COc1cc(CSC)nc(-c2ccccc2)n1	-6.71% (inactive)
CC1(O)CC(c2ccc(Cl)cc2)=NN1C(=O)c1ccc(Cl)cc1 (stereo unspecified)	47.7% (inactive)
CC(=O)N1N=C(c2ccc(Cl)cc2)CC1c1ccc([N+](=O)[O-])cc1 (stereo unspecified)	-2.62% (inactive)
CC(=O)Nc1ccc(NC(=O)CCn2c(=S)oc3ccccc32)cc1	0.4% (inactive)
Cc1cccc(C)c1NC(=S)N(Cc1ccccc1)Cc1cccnc1	-3.48% (inactive)
O=C(O)[C@@H]1[C@@H]2C[C@@H]2CN1c1ncccc1[N+](=O)[O-]	-3.12% (inactive)
CN1C(=O)N(C)c2ccc(Br)c3cccc1c23	-5.58% (inactive)
CN1C(=O)N(C)c2cccc3cccc1c23	7.44% (inactive)
O=C(c1cc2c(=O)n3ccccc3nc2s1)N1CCN(c2cccc(Cl)c2)CC1	5.56% (inactive)
CC(=O)c1nn(-c2ccccc2)cc1C(=O)c1ccc(C)cc1	2.07% (inactive)
COc1ccc2oc(-c3ccc(C)c(NC(=O)CSc4ccc(Cl)cc4)c3)nc2c1	-3.67% (inactive)
Cc1ccc(/C=C2\SC(=S)N(CCC(=O)NNC(=O)c3ccc(O)cc3)C2=O)cc1	3.42% (inactive)
Cc1cccc(C2=N/C(=C\c3cccnc3)C(=O)O2)c1	-3.98% (inactive)
Cc1ccccc1C1=N/C(=C/c2cccs2)C(=O)O1	61% (inactive)
CCOC(=O)N=Nc1c(O)n(CC(=O)OC)c2ccccc12	-0.16% (inactive)
CCCSc1nc2c(cnn2-c2ccc(Cl)cc2)c(=O)[nH]1	6.95% (inactive)
O=C(NNC(=O)c1cc(S(=O)(=O)N2CCOCC2)c(Cl)cc1Cl)c1ccccc1F	0.47% (inactive)
Cc1nn(Cc2ccccc2)c(C)c1C(=O)OCC(=O)Nc1cc(S(C)(=O)=O)ccc1Cl	6.17% (inactive)
O=C(Nc1ccccc1Cl)N1CCN(c2ccc3nnc(-c4ccc(F)cc4)n3n2)CC1	22.4% (inactive)
O=C(Nc1ccc(F)cc1)N1CCN(c2ccc3nnc(-c4ccc(F)cc4)n3n2)CC1	-4.53% (inactive)

SMILES	inhibition
CC1=C(C(=O)NC(C)c2ccccc2)C2(CCC(C)CC2)OC1=O (stereo unspecified)	-6.81% (inactive)
Cc1cc(/C=C(\C#N)C(=O)NCc2ccccc2)cc(C)c1O	-9.9% (inactive)
CCOc1cc(CNCc2ccc3c(c2)OCO3)ccc1OC	-2.37% (inactive)
COc1ccc(CCNC(=O)CSc2ncc(C(=O)Nc3ccccc3)c(=O)n2C)cc1	-4.13% (inactive)
COc1cccc(NC(=S)N(CCCN2CCCC2)Cc2cccn2Cc2ccc(Cl)cc2)c1	6.09% (inactive)
Cc1cccc(NC(=S)N(CCCN2CCCC2)Cc2cccn2Cc2ccc(Cl)cc2)c1	42.3% (inactive)
CN(C)N1C(=O)/C(=C/c2ccco2)SC1=Nc1ccccc1	-2.31% (inactive)
OC1(c2ccccc2)CCN(Cc2ccccc2)CC1	-0.23% (inactive)
ClC1(CNc2ccccc2)CCN(Cc2ccccc2)CC1	-3.08% (inactive)
CCOC(=O)N1CCC2(CC1)C(C#N)=C(N)OC1=C2C(=O)CC(C)C1 (stereo unspecified)	-8.64% (inactive)
COc1ccc(NC(=O)CSc2nc3ccccc3c(=O)[nH]2)cc1S(N)(=O)=O	-3.14% (inactive)
CC(=O)Nc1ccc(-c2csc(N/N=C\c3ccncc3)n2)cc1	6.44% (inactive)
C(=N\Nc1nc(-c2ccccc2)cs1)/c1cccs1	28.8% (inactive)
CC(CNC(=O)CN1C(=O)NC2(CCCCC2)C1=O)c1ccccc1 (stereo unspecified)	-3.97% (inactive)
COC(=O)c1nnn(CC(=O)NC(=O)Nc2ccccc2)c1C(=O)OC	-6.63% (inactive)
COc1ccc(C(=O)Nc2ccc3c(c2)C(=O)c2ccccc2C3=O)cc1OC	4.14% (inactive)
O=C1c2ccccc2C(=O)c2c1oc(C(F)(F)F)c2C(=O)c1ccccc1	9.23% (inactive)
CC(C)(C)c1ccc(C(=O)NCC(=O)OCC(=O)N2CCN(S(=O)(=O)c3ccc(Cl)cc3)CC2)cc1	8.58% (inactive)
Cc1ccc(S(=O)(=O)NCc2ccc(C(=O)NCCCN3CCN(C)CC3)cc2)cc1	-4.79% (inactive)
CC(=O)Nc1ccc(S(=O)(=O)NCc2ccc(C(=O)NCCCN3CCC(C)CC3)cc2)cc1	2.04% (inactive)
N/C(=N\OC(=O)c1cnn(-c2ccccc2)c1C(F)(F)F)c1cc(C(F)(F)F)cc(C(F)(F)F)c1	9.61% (inactive)
COc1cc(C2/C(=C(\O)c3ccc4c(c3)OCCO4)C(=O)C(=O)N2Cc2ccco2)ccc1O (stereo unspecified)	-4.18% (inactive)
